Assay outcomes: PubChem, several laboratories
NR2F2 inh = blocks human COUP-TFII nuclear receptor; P24468; HEK293T NGFI-A luciferase reporter, luminescence; inhibition, % at 8.6 µM; 370,000 tested, 0.7% active;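 active = inhibition above a per-plate cutoff, mean inhibition of test wells between control levels plus 3 SD, cut at about 38% in these data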;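 also: cells cotransfected with COUP-TFII expression vector driving the NGFI-A reporter; 0% = median of COUP-TF2 test wells and 100% = reporter-only cells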
Gli-Sufu antag = antagonists of Gli-Sufu signaling. Sufu-KO-LIGHT fibroblasts, Gli luciferase reporter luminescence. inhibition, % at 5 µM. 340,000 tested, 0.74% active;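 active = inhibition above about 55%, limit read from the data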;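 also: 0% = DMSO-treated cells and 100% = wells with medium but no cells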
SRC3 inh = human NCOA3 inhibition | AID 588352 | 360,000 tested, 0.17% active | HEK293 GAL4-SRC3 luciferase reporter, luminescence | inhibition, % at 3.6 µM;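 active = inhibition above a per-campaign cutoff, the mean of all compounds plus 3 SD, cut at about 60% in these data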;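 also: 0% = DMSO-treated cells and 100% = gossypol-treated cells at 36 µM; higher means less SRC3-driven luciferase light from the GAL4 reporter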
SRC1 inh = inhibits human SRC1 coactivator; HEK293 GAL4-SRC1 luciferase reporter, luminescence; 360,000 tested, 0.12% active; Q15788; AID 588354; inhibition, % at 3.6 µM;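 active = inhibition above the campaign mean plus 3 SD, with each screening campaign given its own cutoff, cut at about 60% in these data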;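 also: 0% = DMSO treated cells and 100% = gossypol at 36 µM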
NR5A2 inv ag = suppresses constitutive activity of human LRH-1. inhibition, % at 3.6 µM. 360,000 tested, 0.13% active. HEK293T StAR-luciferase reporter, LRH-1 transfected, 24 h;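 active = inhibition above the mean inhibition of all tested compounds plus 3 SD, cut at about 73% in these data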;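 also: 0% = DMSO wells and 100% = reporter-only cells lacking LRH-1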
SRC2 inh = inhibits human steroid receptor coactivator 2 | Q15596 | HEK293 GAL4-SRC2 luciferase reporter, luminescence | inhibition, % at 9 µM | 370,000 tested, 0.17% active;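 active = inhibition above the mean inhibition of all tested compounds plus 3 SD, set per campaign, cut at about 52% in these data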;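 also: 0% = DMSO treated cells and 100% = cells given Gossypol at 36 µM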
Gli antag conf = confirmation of Gli-SUFU pathway antagonists. AID 602428. Sufu-KO-LIGHT cells, Gli luciferase reporter, luminescence. inhibition, % at 5 µM. shares compounds with Gli-Sufu antag. 2,500 tested, 40% active;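 active = mean inhibition at 5 µM reaching about 45%, limit read from the data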;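 also: plate controls were DMSO-treated cells for no effect and wells lacking cells for full effect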
SufuKO cytotox = counter-screen for Gli-SUFU antagonists: cytotoxicity; shares compounds with Gli-Sufu antag; Sufu-KO-LIGHT cells cytotoxicity, ATP luminescence; cytotoxicity, % at 5 µM; 2,500 tested, 32% active; AID 651994;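 active = mean cytotoxicity at 5 µM above about 25%, limit read from the data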;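 also: cells exposed to compound overnight for roughly 16 to 18 hours; plate controls were DMSO wells with cells for no effect and medium without cells for full effect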
Wnt3a counter = counter-screen for Gli-SUFU antagonists: Wnt3a reporter inhibition; shares compounds with Gli-Sufu antag; Wnt-LIGHT cells, Wnt3a-driven luciferase reporter, luminescence; AID 651995; inhibition, % at 6.25 µM; 2,500 tested, 20% active;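 active = mean inhibition above about 25%, limit read from the data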
* hit, by the source's call; nt = no result given; ! = a repeat was not active. Hits are enriched below; roughly 1.2% of the tested compounds scored in any of these assays.

SMILES | NR2F2 inh | Gli-Sufu antag | SRC3 inh | SRC1 inh | NR5A2 inv ag | SRC2 inh | others
COc1ccc(C(=O)NN(C)c2nc(C(F)(F)F)nc3ccccc23)cc1 | -56.3 | 56.1* | 37.7 | 4.5 | 16.6 | 29.6 | Gli antag conf=54.6*;SufuKO cytotox=63.4*;Wnt3a counter=0.5
Cc1ccc(N/C(N)=N/c2nc(C)cc(C)n2)cc1 | 3.0 | 43.9 | 36.2 | -3.6 | 6.8 | -1.4
COC(=O)[C@]12C[C@H](CC(=O)NCCCCc3ccccc3)C(=O)N(Cc3ccccc3)C1=C[C@H](C1CCCC1)O[C@@H]2C | -3.5 | nt | nt | nt | nt | 1.7
CCOC(=O)CN(C(=O)CSc1nnc(-c2cccc(OC)c2)o1)c1ccc(F)cc1 | 22.3 | 98.5* | 6.5 | 3.4 | -7.0 | 4.0 | Gli antag conf=11.4;SufuKO cytotox=10.7;Wnt3a counter=-35.8
Nc1ccc(N=Nc2ccc(O)cc2)c(N)n1 | -6.9 | 60.3* | -42.5 | -73.7 | -95.5 | -6.3 | Gli antag conf=39.3;SufuKO cytotox=25.8*;Wnt3a counter=-205.6
O=C(CSc1nc2ccccc2nc1N1CCOCC1)N1CCN(c2cccc(C(F)(F)F)c2)CC1 | 16.2 | nt | nt | nt | nt | 11.1
CCCCCn1c(=N)n(CC(O)COc2ccccc2OC)c2ccccc21 (stereo not drawn) | -0.1 | 81.4*! | 3.4 | -26.7 | 16.1 | 1.1 | Gli antag conf=41.5;SufuKO cytotox=17.0;Wnt3a counter=-13.6
COc1cc(OC)c2c(-c3cccc(-c4ccc(OC)c(F)c4)c3)cc(=O)oc2c1 | -77.4 | 59.9* | 7.5 | -32.3 | 21.4 | -3.4 | Gli antag conf=58.8*;SufuKO cytotox=59.7*;Wnt3a counter=-7.3
CCCCNC(=S)N(C)/N=C/c1ccc2c(c1)OCO2 | -1.2 | 99.3* | 11.2 | 7.8 | -0.6 | -1.9 | Gli antag conf=20.7;SufuKO cytotox=22.8;Wnt3a counter=8.2
O=C(COc1ccc(Br)cc1)NCCCNC(=O)c1cccnc1 | -5.1 | 58.7* | 12.4 | -10.3 | 13.3 | 32.1 | Gli antag conf=25.7;SufuKO cytotox=-1.3;Wnt3a counter=-9.8
CCn1c2ccccc2c2cc(NC(=O)c3cc(OC)c(OC)c(OC)c3)ccc21 | -73.5 | 70.7* | 30.4 | 8.7 | 34.1 | 27.0 | Gli antag conf=59.8*;SufuKO cytotox=64.1*;Wnt3a counter=0.3
On1onc2c3cc(-c4ccccc4)nc3ccc21 | 32.4 | 64.8* | -8.3 | -69.9 | -41.2 | -17.3
CC(=O)N1C[C@@H](CO)[C@@H]2C[C@H]1c1ccccc1N2C | -8.0 | nt | nt | nt | nt | -1.5
COC(=O)[C@]12C[C@H](CC(=O)N3CCN(C(=O)C4CC4)CC3)C(=O)N(CCC3=CCCCC3)C1=C[C@H](COCc1ccccc1)O[C@@H]2C | 2.5 | nt | nt | nt | nt | -8.6
Cc1ccc(-c2csc(N3CCN(CCCn4c(C(F)(F)F)nc5ccccc54)CC3)n2)cc1 | 5.9 | 18.5 | -1.7 | -0.8 | 9.2 | 2.2
Cc1ccc(C(=O)c2cc([N+](=O)[O-])ccc2N2CCCCC2)c(C)c1 | -70.8 | 58.7* | 22.3 | 1.9 | 23.4 | 6.1 | Gli antag conf=53.0*;SufuKO cytotox=60.1*;Wnt3a counter=16.1
NCC(=O)Nc1ccc(Cl)cc1C(=O)c1ccc[nH]1 | -2.6 | 51.5 | 50.9 | 52.8 | 58.6 | 56.1* | Gli antag conf=33.4;SufuKO cytotox=0.4;Wnt3a counter=11.5
CC(OC(=O)c1cccc(-n2cnnn2)c1)C(=O)Nc1ccc(N(C)C)cc1 (stereo not drawn) | 0.9 | -3.3 | -15.5 | -12.8 | 12.1 | -22.3
CCOC(=O)/C(N=Nc1ccc(C(=O)O)cc1[N+](=O)[O-])=C(\C)O | 14.6 | 3.6 | 9.9 | -10.2 | -7.1 | -47.4
CCCc1nc(SCC(=O)Nc2nnc(SCC)s2)c2c(=O)n(C)c(=O)n(C)c2n1 | -0.9 | 57.8* | -5.1 | 4.5 | 12.1 | -13.2 | Gli antag conf=55.7*;SufuKO cytotox=34.6*;Wnt3a counter=6.7
Cc1cc(C)c(S(=O)(=O)N2CCN(C(=O)C3CCCO3)CC2)c(C)c1 (stereo not drawn) | -7.7 | 57.8* | 9.4 | 1.4 | 4.5 | 25.9 | Gli antag conf=12.2;SufuKO cytotox=7.1;Wnt3a counter=-12.7
O=C(c1ccc(=O)[nH]c1)N1CCN(S(=O)(=O)c2ccc(Cl)cc2)CC1 | 2.7 | 54.2 | 9.3 | 17.4 | -7.4 | -11.7 | Gli antag conf=21.5;SufuKO cytotox=-8.0;Wnt3a counter=7.3
CCCc1nc(SCC(=O)Nc2nnc(CC)s2)c2c(=O)n(C)c(=O)n(C)c2n1 | -24.9 | 66.4* | -9.1 | 4.7 | -2.8 | 18.7 | Gli antag conf=50.2*;SufuKO cytotox=23.0;Wnt3a counter=5.7
CCn1c(C)nc2cc(-c3nnc(-c4c(-c5ccccc5)noc4C)o3)ccc21 | 1.2 | 70.2* | 9.6 | 6.7 | 3.0 | -8.9 | Gli antag conf=76.7*;SufuKO cytotox=17.4;Wnt3a counter=17.9
C#CCOCCOCCOCCNc1nc(N2CCN(C(=O)[C@H]([C@@H](C)CC)n3cc(CCCCN)nn3)CC2)nc(N2CCN(C(=O)[C@H](Cc3ccc(O)cc3)n3cc(CCO)nn3)CC2)n1 | -6.3 | nt | nt | nt | nt | nt
SMILES | NR2F2 inh | Gli-Sufu antag | SRC3 inh | SRC1 inh | NR5A2 inv ag | SRC2 inh | others
O=C(O)c1cc([N+](=O)[O-])ccc1N1CCCCC1 | -8.4 | -10.1 | 18.1 | -1.1 | 13.4 | -28.9
O=S(=O)(NCCc1ccccc1)c1ccc(F)cc1 | 0.2 | 52.0 | -5.6 | -3.6 | -25.3 | 8.9 | Gli antag conf=36.0;SufuKO cytotox=24.9;Wnt3a counter=-13.4
CSc1nnc(-c2ccc([N+](=O)[O-])cc2)o1 | -15.4 | 93.3* | 6.0 | -3.7 | 12.6 | -7.2 | Gli antag conf=24.0;SufuKO cytotox=0.1;Wnt3a counter=0.9
C=CCN1C(=O)[C@@H](CC(=O)NCc2cccc(C(F)(F)F)c2)[C@]2(C(=O)OCC)CCCCC/C=C/12 | -13.3 | nt | nt | nt | nt | -11.8
Cn1cc(CNCc2ccccc2OCC(O)CN2CCc3ccccc3C2)cn1 (stereo not drawn) | 13.4 | 55.5* | 8.5 | -48.9 | 18.1 | -17.5 | Gli antag conf=28.7;SufuKO cytotox=8.5;Wnt3a counter=-15.2
COc1ccccc1OC(C)C(=O)Nc1ccccc1C(=O)NCc1cccnc1 (stereo not drawn) | 11.8 | 56.0* | -14.7 | 16.5 | -19.4 | -13.3 | Gli antag conf=19.9;SufuKO cytotox=11.3;Wnt3a counter=-28.7
COc1ccc(Nc2nc(N3CCOCC3)nc(N3CCOCC3)n2)c(OC)c1 | -6.3 | 59.4* | -20.9 | -33.5 | 3.5 | -23.7 | Gli antag conf=42.2;SufuKO cytotox=-5.2;Wnt3a counter=14.7
CC(=O)N1CC=CC1(CC(C)C)C(=O)NCCc1c[nH]c2ccccc12 (stereo not drawn) | -2.3 | 95.0* | -25.3 | -3.7 | 12.8 | -8.8 | Gli antag conf=26.4;SufuKO cytotox=-4.0;Wnt3a counter=-22.0
Cc1ccc(-c2nc(C3CCCN(S(=O)(=O)c4ccccc4)C3)no2)cc1 (stereo not drawn) | -3.0 | nt | nt | nt | nt | -10.4
C/C(=N\NC(=O)C(=O)Nc1ccc(C)c(Cl)c1)c1ccncc1 | -18.4 | 62.0* | 25.0 | -4.2 | 2.9 | 7.0 | Gli antag conf=62.1*;SufuKO cytotox=32.2*;Wnt3a counter=24.3
CCOC(=O)CN1C(=O)[C@]2(OCCC=C[C@H]2C)c2ccccc21 | 2.4 | nt | nt | nt | nt | -9.4
CC(=O)C1=C(C)N(Cc2ccc(Cl)cc2)C(=S)NC1c1ccc(Cl)cc1 (stereo not drawn) | 12.4 | nt | nt | nt | nt | 23.2
COC(=O)[C@]1(C#N)CC(=O)N(Cc2ccc(Cl)cc2)[C@@H]1c1ccc(OC)cc1 | -10.4 | nt | nt | nt | nt | 19.5
COC(=O)CN(C(=O)CSc1nnc(-c2cccc(OC)c2)o1)c1ccc(OC)cc1 | -9.9 | -6.5 | 5.6 | -8.7 | -2.7 | -10.2
CCCCCC(=O)NC1CCCCN(Cc2ccccc2C)C1=O (stereo not drawn) | 9.5 | nt | nt | nt | nt | -2.2
CCOC(=O)C1CCCN(C2CCN(Cc3nc(Cc4ccccc4)no3)CC2)C1 (stereo not drawn) | 3.2 | 50.0 | 11.7 | 15.7 | 20.3 | 12.0 | Gli antag conf=23.3;SufuKO cytotox=10.4;Wnt3a counter=-28.6
O=C(NCc1ccccc1)[C@H]1CCCN1C(=O)[C@H]1CCCN1C(=O)c1ccc(F)cc1 | -15.6 | nt | nt | nt | nt | 10.6
CC(C)NS(=O)(=O)c1ccc2c(c1)oc(=O)n2C | 15.4 | 57.2* | 10.1 | -3.9 | 3.2 | -14.6 | Gli antag conf=10.4;SufuKO cytotox=2.3;Wnt3a counter=-10.4
O=C(CNC(=S)N(Cc1ccc(F)cc1)C1CCCCC1)NC1CC1 | 9.3 | 59.3* | 6.3 | 5.0 | 12.2 | -14.0 | Gli antag conf=19.7;SufuKO cytotox=2.5;Wnt3a counter=0.2
COc1ccc(O)c(/C=N/NC(=O)c2ccc(CSc3nc(C)cc(C)n3)cc2)c1 | 16.7 | 62.8* | 26.2 | 18.2 | 5.0 | 39.8 | Gli antag conf=48.4*;SufuKO cytotox=18.6;Wnt3a counter=41.3*
